# CIT2 TOR yeast: yeast TOR pathway CIT2-GFP modulation; S. cerevisiae CIT2-GFP strain, flow cytometry, 3 h; 100 means same as DMSO wells; GFP response vs DMSO, % at 10 µM; 320,000 compounds, 0.065% hits; AID 2029;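 active = GFP response relative to DMSO above a set limit, near the screen mean plus 3 SD, cut at about 150% in these data; inconclusive = Fewer than 70 cells measured for a yeast strain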;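 also: ratio of well median GFP fluorescence to mean of DMSO wells on the plate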
# RPL19A-GFP yeast: yeast TOR pathway RPL19A-GFP modulation; S. cerevisiae RPL19A-GFP strain, flow cytometry, 3 h; active compounds read low; percent response vs DMSO, % at 10 µM; 330,000 compounds, 0.3% hits;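 active = percent response vs DMSO below 50%; inconclusive = fewer than 70 events counted for the yeast strain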;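 also: median channel GFP fluorescence of the barcoded RPL19A-GFP strain; ratio of sample median GFP to plate DMSO average so 100% = DMSO; lower means less RPL19A-GFP as with rapamycin TOR inhibition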
# LAP4-GFP MLPCN: alters LAP4-GFP fluorescence in TOR pathway yeast screen. GFP response vs DMSO, % at 10 µM. S. cerevisiae LAP4-GFP multiplex, flow cytometry GFP, 3 h; median GFP as percent of DMSO wells. 320,000 compounds, 0.34% hits;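 active = GFP response vs DMSO above a set limit, about the screen mean plus 3 SD, cut at about 150% in these data; inconclusive = under 70 cell events counted for the yeast strain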
# MEP2-GFP yeast: modulators of TOR pathway MEP2-GFP in S. cerevisiae; 330,000 compounds, 0.51% hits; GFP response vs DMSO, % at 10 µM; S. cerevisiae MEP2-GFP strain, flow cytometry GFP, 3 h; 100% = DMSO control level;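 active = GFP response versus DMSO above a set limit, roughly screen mean plus 3 SD, cut at about 180% in these data; inconclusive = fewer than 70 cells counted for a yeast strain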;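 also: median GFP fluorescence of the barcode-gated MEP2-GFP cells per well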
# AGP1-GFP MLPCN: modulators of TOR pathway AGP1-GFP in S. cerevisiae; GFP response vs DMSO, % at 10 µM; AID 2066; S. cerevisiae AGP1-GFP multiplex flow cytometry, 3 h; GFP as percent of DMSO wells; 320,000 compounds, 0.02% hits;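 active = GFP response relative to DMSO above a set limit, near screen average plus 3 SD, cut at about 150% in these data; inconclusive = fewer than 70 cells counted for the yeast strain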;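 also: median GFP channel fluorescence of the gated AGP1 strain per well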
# LAP4 cherry2: yeast LAP4-GFP modulation, second cherry pick; AID 2621; 590 compounds, 20% hits; S. cerevisiae LAP4-GFP strain, flow cytometry GFP, 3 h; shares compounds with LAP4-GFP MLPCN; GFP response vs DMSO, % at 10 µM;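 active = GFP signal as percent of the solvent control above about 150%, meaning raised reporter expression, limit read from the data; inconclusive = fewer than 70 cells counted in the well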;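 also: ratio of well median GFP fluorescence to plate DMSO mean so 100% = DMSO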
# MEP2-GFP pick2: yeast MEP2-GFP modulation, second cherry pick; shares compounds with LAP4-GFP MLPCN; S. cerevisiae MEP2-GFP strain, flow cytometry GFP, 3 h; GFP response vs DMSO, % at 10 µM; 590 compounds, 10% hits; AID 2622;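 active = GFP signal above 150% of the solvent control wells, that is a rise of more than half; inconclusive = fewer than 70 yeast cells counted in the well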;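 also: median channel GFP fluorescence of all gated yeast cells per well; ratio of median GFP to plate DMSO average so 100% = DMSO level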
# RPL19A-GFP pick2: second confirmation of modulators of TOR reporter RPL19A-GFP in yeast; shares compounds with LAP4-GFP MLPCN; S. cerevisiae RPL19A-GFP strain, flow cytometry GFP, 3 h; active compounds read low; 100% means same as DMSO wells; GFP response vs DMSO, % at 10 µM; 590 compounds, 3% hits; AID 2623;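 active = under 65% GFP response relative to DMSO; inconclusive = yeast strain with under 70 measured events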;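 also: median GFP channel fluorescence per well over the all cells gate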
# CIT2 GFP CP2: second confirmation of modulators of TOR reporter CIT2-GFP in yeast | GFP response vs DMSO, % at 10 µM | 590 compounds, 8% hits | shares compounds with LAP4-GFP MLPCN | S. cerevisiae CIT2-GFP strain, flow cytometry GFP, 3 h; DMSO control wells read 100% | AID 2624;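 active = GFP response vs DMSO above about 150%, limit read from the data; inconclusive = fewer than 70 events counted for a yeast strain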;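 also: median green fluorescence per well over all gated yeast cells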
# AGP1-GFP pick2: second confirmation of modulators of TOR reporter AGP1-GFP in yeast; shares compounds with LAP4-GFP MLPCN; S. cerevisiae AGP1-GFP strain, flow cytometry GFP, 3 h; percent response vs DMSO, % at 10 µM; 590 tested, under 10 active; AID 2643;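 active = over 150 percent of DMSO response; inconclusive = yeast strain measured with under 70 events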;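 also: median GFP channel fluorescence over all cells without mother daughter split; sample median GFP divided by mean DMSO control so 100% equals DMSO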
# s288c autofluor: compound is autofluorescent in yeast s288c cells. fluorescence change (kMESF span) at 33 µM. 610 tested, under 10 active. S. cerevisiae s288c, 520 nm autofluorescence, flow cytometry, 3 h; active compounds read high; zero means same as solvent-only cells. shares compounds with LAP4-GFP MLPCN;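 active = fluorescence span over the dose series, or activity score, above about 33, limit read from the data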
# Yeast autofl DR: yeast s288c autofluorescence artifact in dose response | shares compounds with LAP4-GFP MLPCN | S. cerevisiae s288c parental, compound autofluorescence, flow cytometry, 3 h | fluorescence change (span) at 33 µM | 110 tested, under 10 active | AID 488829;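 active = fluorescence change span, or the activity score built from it, above 25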
# TORC1 bypass gr: compounds blocking wildtype yeast growth but not TORC1 bypass cells; S. cerevisiae BY4741 spot growth rating, 48-72 h; active compounds read low; 120 tested, under 10 active; growth rating (0-3) at 30 µM; shares compounds with LAP4-GFP MLPCN;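 active = growth rating at most 1 for wild type yeast while the TORC1 bypass strain still grows fully, rated 3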
# Starred values were filed as active, the others as inactive; ? = inconclusive; . = no result shown. This is a sample that favours compounds with a hit; in the whole collection about 0.92% have one here.
SMILES,CIT2 TOR yeast,RPL19A-GFP yeast,LAP4-GFP MLPCN,MEP2-GFP yeast,AGP1-GFP MLPCN,s288c autofluor,others
O=C1Nc2ccccc2/C1=C/c1cnc(-c2ccccc2)[nH]1,161*,120,169*,184*,116,.,LAP4 cherry2=111;MEP2-GFP pick2=141;RPL19A-GFP pick2=103;CIT2 GFP CP2=134;AGP1-GFP pick2=100
CC(C)c1cc(-c2cc(C(=O)Nc3ccccc3)on2)nc(NC2CCCC2)n1,88,97,110,90,88,.,LAP4 cherry2=101;MEP2-GFP pick2=105;RPL19A-GFP pick2=99;CIT2 GFP CP2=89;AGP1-GFP pick2=99
O=S(=O)(Cc1ccc(Cl)cc1)N1CCN(c2ncccn2)CC1,105,99,94,98,101,.,
Cc1ccc(S(=O)(=O)N2[C@@H](c3cccc(Cl)c3)C(C(=O)O)=CC[C@H]2c2cccs2)cc1,103,98,135,88,84,.,
CCOC(=O)N1CCN(C(=O)c2ccc(S(=O)(=O)Nc3ccccc3)cc2)CC1,172*,96,102,111,88,.,LAP4 cherry2=108;MEP2-GFP pick2=105;RPL19A-GFP pick2=101;CIT2 GFP CP2=102;AGP1-GFP pick2=99
CS(=O)(=O)N(CC(=O)NC1CC2CCC1C2)c1ccc(Oc2ccccc2)cc1 (stereo unspecified),104,101,105,100,105,.,
COC(=O)c1cccc(-c2cc(Nc3cc(C)[nH]n3)nc(NCc3ccccc3)n2)c1,.,.,.,.,.,.,TORC1 bypass gr=3
Cc1ccc2[nH]cc(C(=O)CN3CCN(c4ccccn4)CC3)c2c1,101,62,88,174,23,.,LAP4 cherry2=106;MEP2-GFP pick2=105;RPL19A-GFP pick2=96;CIT2 GFP CP2=107;AGP1-GFP pick2=98
COC(=O)C1CCN(C(=O)COC(=O)CSc2ccc(C(N)=O)cc2[N+](=O)[O-])CC1,97,94,109,98,105,.,
CN(C(=O)CSc1nc2ccccc2c(=O)n1-c1ccccc1Cl)C1CCS(=O)(=O)C1 (stereo unspecified),110,103,94,103,101,.,
CCN(CC)C(=O)Oc1ccnc2cc(Cl)ccc12,96,97,109,123,124,0.1,LAP4 cherry2=100;MEP2-GFP pick2=198*;RPL19A-GFP pick2=105;CIT2 GFP CP2=90;AGP1-GFP pick2=148;Yeast autofl DR=0.08;TORC1 bypass gr=3
CCCCC[C@H]1CN(CCCC)C(=O)[C@@H]1CC(=O)NCc1ccc(OC)cc1,66,91,106,89,74,.,
Cc1cc(-c2csc(NC(=O)c3ccc(=O)[nH]c3)n2)c(C)n1Cc1ccco1,90,91,152*,87,106,.,LAP4 cherry2=99;MEP2-GFP pick2=110;RPL19A-GFP pick2=101;CIT2 GFP CP2=96;AGP1-GFP pick2=103
COc1cccc(NC(=O)CN(C)C(=O)c2cccnc2Sc2ccc(C)c(C)c2)c1,98,95,102,101,102,.,
CN(C)NC(=S)Nc1ccc(S(=O)(=O)N2CCCCC2)cc1,87,65,97,100,66,-0.1,LAP4 cherry2=107;MEP2-GFP pick2=108;RPL19A-GFP pick2=100;CIT2 GFP CP2=113;AGP1-GFP pick2=100
Nc1nc(NCCOCCO)nc(Nc2cccc(F)c2)c1[N+](=O)[O-],109,115,105,116,105,.,
Cc1cc(Nc2cc(Nc3ccccc3)nc(NCc3ccccc3)n2)n[nH]1,.,.,.,.,.,.,TORC1 bypass gr=3
O=C(Nc1ccc(C(=O)NCCCN2CCN(c3ccccc3)CC2)cc1)C1=CSCCO1,106,99,105,108,103,.,
O=C(NCc1ccc2c(c1)OCO2)c1nc(S(=O)(=O)Cc2ccccc2)ncc1Cl,108,92,175*,102,118,-0.21,
O=C(OCC(=O)N1CCN(C(=O)c2ccco2)CC1)c1cc(-c2ccc(Cl)c(Cl)c2Cl)nc2ccccc12,99,80,122,118,114,-0.3,
CC(C)[C@@]1(c2ccc(Cl)cc2)ON(c2ccccc2C(F)(F)F)C1=O,?,57,96,147,20,-0.1,LAP4 cherry2=102;MEP2-GFP pick2=98;RPL19A-GFP pick2=102;CIT2 GFP CP2=107;AGP1-GFP pick2=97
COc1ccccc1OCc1cc(C(=O)N2CCN(C)C(c3ccccc3)C2)no1 (stereo unspecified),92,96,107,97,95,.,
O=C(/C=C/c1ccccc1Cl)c1ccc(O)cc1,85,99,.,101,98,.,
Cc1cc(C)cc(NC(=O)CN2CCc3cc4c(cc3C2C)OCCCO4)c1 (stereo unspecified),99,100,124,193*,88,.,LAP4 cherry2=102;MEP2-GFP pick2=98;RPL19A-GFP pick2=101;CIT2 GFP CP2=107;AGP1-GFP pick2=97
O=c1/c(=C/c2cccc3ccccc23)sc2ncnn12,107,106,155*,91,81,0.81,Yeast autofl DR=0.49;TORC1 bypass gr=3
SMILES,CIT2 TOR yeast,RPL19A-GFP yeast,LAP4-GFP MLPCN,MEP2-GFP yeast,AGP1-GFP MLPCN,s288c autofluor,others
O=C(CC1C(=O)NCCN1Cc1cccc(F)c1F)NCCCC1CCCC1 (stereo unspecified),107,101,96,107,103,.,
CCN(C(=O)Cn1c(=O)oc2cc(S(=O)(=O)N3CCCC3)ccc21)c1ccc(OC)cc1,103,95,114,504*,99,.,LAP4 cherry2=100;MEP2-GFP pick2=100;RPL19A-GFP pick2=100;CIT2 GFP CP2=97;AGP1-GFP pick2=100
Cc1ccc2occ(C(c3nnnn3C3CCCC3)N3CCN(C(=O)c4ccco4)CC3)c(=O)c2c1 (stereo unspecified),90,98,98,95,91,.,
COc1ccc(C(CNC(=O)COc2ccc(Cl)cc2C)N2CCCCC2)cc1 (stereo unspecified),106,101,94,98,102,.,
CNc1nc(N)c([N+](=O)[O-])c(NC2CCCCC2)n1,125,117,82,130,89,.,Yeast autofl DR=0.21;TORC1 bypass gr=3
CNc1nc(N)c([N+](=O)[O-])c(Nc2ccc(OC)cc2)n1,.,.,.,.,.,.,Yeast autofl DR=0.26;TORC1 bypass gr=3
CC(C)C[C@]1(c2ccccc2)ON(c2ccccc2C(F)(F)F)C1=O,97,100,88,89,74,-0.1,LAP4 cherry2=104;MEP2-GFP pick2=100;RPL19A-GFP pick2=105;CIT2 GFP CP2=112;AGP1-GFP pick2=99
O=C(Nc1nnc(-c2ccc(F)cc2)o1)c1cccc([N+](=O)[O-])c1,99,98,164*,111,103,0.2,
COCCN1C(=O)/C(=C/c2ccc(N3CCCC3)cc2C)SC1=S,190*,120,129,186*,106,1.9,
CC(C)(C)C(=O)C(Cl)C(=O)Nc1ccccc1 (stereo unspecified),119,69,285*,105,116,1.6,Yeast autofl DR=0.1;TORC1 bypass gr=3
Cc1ccc2[nH]cc(C(=O)CN3CCN(C)CC3)c2c1,100,95,101,102,97,.,

# Screening data: PubChem, NMMLSC
